# Experimental data reported in the supplement of paper PMC8728848.
# Many of the other results were omitted from the sample, so the strongest signals are more common in it than they were.
# B1: RBMC1 (Vibrio cholerae) (protein)
# chain: QQSQRVVTADNLMYLRSGFAIDAIGTTVNNLVGGPVQGTNGGVLRAPIALDQLQSVEVTSGLYNWGGYHIVAIKFTMKDGSSVLLGSTHYASNKKVETYTVPQGKRIKQINVWTGGWLVEGFQFVY
# What was measured:
# Test in all cases: glycan array binding signal (z-score within array); higher = stronger binding
# Details in all cases: glycan notation: IUPAC condensed, linker removed
# [1] = molecular target: Gal(b1-4)GlcNAc(b1-3)Gal(b1-4)GlcNAc(b1-3)Gal(b1-4)GlcNAc(b1-3)Gal(b1-4)GlcNAc(b1-3)Gal(b1-4)GlcNAc(b1-3)Gal(b1-4)GlcNAc(b1-2)Man(a1-3)[Gal(b1-4)GlcNAc(b1-3)Gal(b1-4)GlcNAc(b1-3)Gal(b1-4)GlcNAc(b1-3)Gal(b1-4)GlcNAc(b1-3)Gal(b1-4)GlcNAc(b1-3)Gal(b1-4)GlcNAc(b1-2)Man(a1-6)]Man(b1-4)GlcNAc(b1-4)GlcNAc
# Summary of the method: (§1)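 Glycan array data came from 3228 arrays in the Consortium for Functional Glycomics database, and only arrays with an available protein sequence were kept. Glycan names were put into IUPAC-condensed notation, and columns mapping to the same glycan were averaged. The binding signal is a within-array Z-score, averaged across arrays of one protein sequence run at different concentrations or buffers and across linkers. A negative Z-score can be read as non-binding.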
# [2] = molecular target: Gal(b1-4)GlcNAc(b1-6)GalNAc
# Summary of the method: as §1
# [3] = molecular target: Gal(b1-4)GlcNAc(b1-6)[Gal(b1-3)]GalNAc
# Summary of the method: as §1
# [4] = molecular target: Gal3S(b1-4)[Fuc(a1-3)]GlcNAc
# Summary of the method: as §1
# [5] = molecular target: GalNAc(a1-3)GalNAc(b1-3)Gal(a1-4)Gal(b1-4)GlcNAc
# Summary of the method: as §1
# Glc(a1-4)Glc = molecular target: Glc(a1-4)Glc
# Summary of the method: as §1
# [6] = molecular target: GlcA3S(b1-3)Gal(b1-4)GlcNAc(b1-3)Gal(b1-4)Glc
# Summary of the method: as §1
# [7] = molecular target: GlcNAc(a1-4)Gal(b1-3)GlcNAc
# Summary of the method: as §1
# [8] = molecular target: GlcNAc(a1-4)Gal(b1-4)GlcNAc(b1-3)Gal(b1-4)Glc
# Summary of the method: as §1
# [9] = molecular target: GlcNAc(b1-3)Gal(b1-4)GlcNAc(b1-2)Man(a1-3)[GlcNAc(b1-3)Gal(b1-4)GlcNAc(b1-2)Man(a1-6)]Man(b1-4)GlcNAc(b1-4)[Fuc(a1-6)]GlcNAc
# Summary of the method: as §1
# [10] = molecular target: GlcNAc(b1-3)Gal(b1-4)GlcNAc(b1-2)[GlcNAc(b1-3)Gal(b1-4)GlcNAc(b1-6)]Man(a1-6)[GlcNAc(b1-3)Gal(b1-4)GlcNAc(b1-2)Man(a1-3)]Man(b1-4)GlcNAc(b1-4)GlcNAc
# Summary of the method: as §1
# [11] = molecular target: GlcNAc(b1-3)Gal(b1-4)GlcNAc(b1-3)Gal(b1-4)GlcNAc(b1-2)Man(a1-3)[GlcNAc(b1-3)Gal(b1-4)GlcNAc(b1-3)Gal(b1-4)GlcNAc(b1-2)Man(a1-6)]Man(b1-4)GlcNAc(b1-4)[Fuc(a1-6)]GlcNAc
# Summary of the method: as §1
# [12] = molecular target: GlcNAc(b1-3)[GlcNAc(b1-4)][GlcNAc(b1-6)]GlcNAc
# Summary of the method: as §1
# [13] = molecular target: GlcNAc(b1-4)GlcNAc(b1-4)GlcNAc(b1-4)GlcNAc(b1-4)GlcNAc
# Summary of the method: as §1
# GlcNAc(b1-6)GalNAc = molecular target: GlcNAc(b1-6)GalNAc
# Summary of the method: as §1
# [14] = molecular target: GlcNAc6S(b1-3)Gal(b1-4)GlcNAc
# Summary of the method: as §1
# [15] = molecular target: Man(a1-2)Man(a1-2)Man(a1-3)Man
# Summary of the method: as §1
# Man(a1-3)[Man(a1-6)]Man = molecular target: Man(a1-3)[Man(a1-6)]Man
# Summary of the method: as §1
# [16] = molecular target: Man(a1-3)[Man(a1-6)]Man(a1-6)[Man(a1-2)Man(a1-3)]Man(b1-4)GlcNAc(b1-4)GlcNAc
# Summary of the method: as §1
# [17] = molecular target: Man(a1-3)[Man(a1-6)]Man(b1-4)GlcNAc(b1-4)GlcNAc
# Summary of the method: as §1
# Man(a1-6)Man = molecular target: Man(a1-6)Man
# Summary of the method: as §1
# [18] = molecular target: Neu5Ac(a2-3)Gal(b1-3)GalNAc
# Summary of the method: as §1
# [19] = molecular target: Neu5Ac(a2-3)Gal(b1-4)GlcNAc(b1-2)Man(a1-3)[Neu5Ac(a2-3)Gal(b1-4)GlcNAc(b1-2)Man(a1-6)]Man(b1-4)GlcNAc(b1-4)[Fuc(a1-6)]GlcNAc
# Summary of the method: as §1
# [20] = molecular target: Neu5Ac(a2-3)Gal(b1-4)GlcNAc(b1-3)Gal(b1-4)GlcNAc(b1-3)Gal(b1-4)GlcNAc(b1-2)Man(a1-3)[Neu5Ac(a2-3)Gal(b1-4)GlcNAc(b1-3)Gal(b1-4)GlcNAc(b1-3)Gal(b1-4)GlcNAc(b1-2)Man(a1-6)]GalNAc
# Summary of the method: as §1
# [21] = molecular target: Neu5Ac(a2-3)Gal(b1-4)GlcNAc(b1-6)GalNAc
# Summary of the method: as §1
# [22] = molecular target: Neu5Ac(a2-3)Gal(b1-4)[Fuc(a1-3)]GlcNAc(b1-3)GalNAc
# Summary of the method: as §1
# [23] = molecular target: Neu5Ac(a2-3)[GalNAc(b1-4)]Gal(b1-4)Glc
# Summary of the method: as §1
# [24] = molecular target: Neu5Ac(a2-6)Gal(b1-3)GlcNAc(b1-3)[Gal(b1-4)GlcNAc(b1-6)]Gal(b1-4)Glc
# Summary of the method: as §1
# [25] = molecular target: Neu5Ac(a2-6)Gal(b1-4)GlcNAc(b1-2)Man(a1-3)[Man(a1-6)]Man(b1-4)GlcNAc(b1-4)GlcNAc
# Summary of the method: as §1
# [26] = molecular target: Neu5Ac(a2-6)Gal(b1-4)GlcNAc(b1-2)Man(a1-3)[Neu5Ac(a2-6)Gal(b1-4)GlcNAc(b1-2)Man(a1-6)]Man(b1-4)GlcNAc(b1-4)GlcNAc
# Summary of the method: as §1
binder,measurement,setting,value
B1,glycan array binding signal (z-score),[1],0.712
same,glycan array binding signal (z-score),[2],-0.186
same,glycan array binding signal (z-score),[3],0.163
same,glycan array binding signal (z-score),[4],-0.188
same,glycan array binding signal (z-score),[5],-0.064
same,glycan array binding signal (z-score),Glc(a1-4)Glc,-0.216
same,glycan array binding signal (z-score),[6],-0.217
same,glycan array binding signal (z-score),[7],-0.355
same,glycan array binding signal (z-score),[8],-0.284
same,glycan array binding signal (z-score),[9],2.83
same,glycan array binding signal (z-score),[10],-0.295
same,glycan array binding signal (z-score),[11],2.5
same,glycan array binding signal (z-score),[12],-0.158
same,glycan array binding signal (z-score),[13],-0.358
same,glycan array binding signal (z-score),GlcNAc(b1-6)GalNAc,-0.289
same,glycan array binding signal (z-score),[14],-0.267
same,glycan array binding signal (z-score),[15],-0.395
same,glycan array binding signal (z-score),Man(a1-3)[Man(a1-6)]Man,0.002
same,glycan array binding signal (z-score),[16],0.166
same,glycan array binding signal (z-score),[17],1.13
same,glycan array binding signal (z-score),Man(a1-6)Man,1.1
same,glycan array binding signal (z-score),[18],-0.226
same,glycan array binding signal (z-score),[19],3.39
same,glycan array binding signal (z-score),[20],0.281
same,glycan array binding signal (z-score),[21],-0.114
same,glycan array binding signal (z-score),[22],-0.194
same,glycan array binding signal (z-score),[23],-0.432
same,glycan array binding signal (z-score),[24],-0.461
same,glycan array binding signal (z-score),[25],10.4
same,glycan array binding signal (z-score),[26],4.94
